Source: the supplement of paper PMC10849652
Of roughly 8,800 targets only a part is listed; those with a hit were picked by preference. About 0.5% of all pairs of compound and target were hits. A number with no mark means an inactive call.

Columns and labels:
Test in all cases: log2 fold change, soluble protein after heating vs DMSO (PISA); higher = thermal stabilisation; K562 lysate, 10 uM; active = over 0.2 and 3.5 SD of the protein, either way, in both replicates (recomputed)
[1] = compound: CCCS(=O)(=O)Nc1ccc(F)c(C(=O)c2c[nH]c3ncc(-c4ccc(Cl)cc4)cc23)c1F [vemurafenib]
Procedure, shortened: (§1)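 Following dounce homogenisation of K562 pellets in PBS pH 7.4 with 1 mM MgCl2, crude extract at 1 mg/mL protein was incubated for 30 min with 10 μM compound. Aliquots were then heated for 3 min over 48°C-58°C and pooled, NP-40 was added to 0.5% at 4°C, and soluble protein was recovered as the supernatant at 21,000xg for 90 min. Channel-sum-equalised TMTpro 16plex LC-MS/MS quantified this protein. Each value, from duplicates, is a log-two fold change in thermal stability relative to solvent controls.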

[2] = compound: CCCS(=O)(=O)Nc1ccc(F)c(C(=O)c2c[nH]c3ncc(Cl)cc23)c1F
Procedure, shortened: as §1

[3] = compound: CCN(CCCOc1ccc2c(Nc3cc(CC(=O)Nc4cccc(F)c4)[nH]n3)ncnc2c1)CCOP(=O)(O)O [barasertib]
Procedure, shortened: as §1

[4] = compound: CC[C@@H]1C(=O)N(C)c2cnc(Nc3ccc(C(=O)NC4CCN(C)CC4)cc3OC)nc2N1C1CCCC1
Procedure, shortened: as §1

[5] = compound: CC[C@@H]1C(=O)N(C)c2cnc(Nc3ccc(C(=O)N[C@H]4CC[C@H](N5CCN(CC6CC6)CC5)CC4)cc3OC)nc2N1C(C)C [volasertib]
Procedure, shortened: as §1

[6] = compound: CCn1c(C(=O)N(C2CC2)C2CC2)cc2c3c(ncn3C)c(Nc3cc(C)n(C)n3)nc21
Procedure, shortened: as §1

[7] = compound: CCn1cc(-c2ccnc3[nH]c(-c4cccc(CN(C)C)c4)cc23)c(-c2ccc(NC(=O)N(C)C)cc2)n1
Procedure, shortened: as §1

[8] = compound: CN1CCC(CNc2ccc3ncc(-c4cccc(OC(F)(F)F)c4)n3n2)CC1
Procedure, shortened: as §1

[9] = compound: CN1CCN(CCOc2cc(OC3CCOCC3)c3c(Nc4c(Cl)ccc5c4OCO5)ncnc3c2)CC1 [saracatinib]
Procedure, shortened: as §1

[10] = compound: CN1CCN(c2nc(C3=C(c4c[nH]c5ccccc45)C(=O)NC3=O)c3ccccc3n2)CC1 [sotrastaurin]
Procedure, shortened: as §1

[11] = compound: CN1CC[C@H](c2c(O)cc(O)c3c(=O)cc(-c4ccccc4Cl)oc23)[C@H](O)C1 [alvocidib]
Procedure, shortened: as §1

[12] = compound: CN1CCc2c(c3ccccc3n2Cc2ccc(C(=O)NO)cc2)C1 [Tubastatin A]
Procedure, shortened: as §1

[13] = compound: CNC(=O)C1=CC=CC=C1NC2=NC(=NC=C2Cl)NC3=C(C=C(C=C3)N4CCOCC4)OC
Procedure, shortened: as §1

[14] = compound: CNC(=O)c1ccc(Nc2ncc(C(F)(F)F)c(NCc3nccnc3N(C)S(C)(=O)=O)n2)cc1 [defactinib]
Procedure, shortened: as §1

[15] = compound: CNc1nc(-c2ccc3c(N)n[nH]c3c2)cc(N2C[C@@H](C(=O)NC3CCCCC3)CC[C@H]2C)n1
Procedure, shortened: as §1

[16] = compound: COC(=O)N[C@@H](C)CNc1nccc(-c2cn(C(C)C)nc2-c2cc(Cl)cc(NS(C)(=O)=O)c2F)n1 [encorafenib]
Procedure, shortened: as §1

[17] = compound: COC(=O)[C@H](CCSC)NC(=O)C1=C(C=C(C=C1)NC[C@H](CS)N)C2=CC=CC=C2
Procedure, shortened: as §1

[18] = compound: COc1cc(Nc2ncc3c(n2)-c2ccc(Cl)cc2C(c2c(F)cccc2OC)=NC3)ccc1C(=O)O [alisertib]
Procedure, shortened: as §1

[19] = compound: COc1cc2nc(-c3cc(F)ccc3O)nc(N[C@@H]3CNC[C@H]3C(C)(C)O)c2cc1OC
Procedure, shortened: as §1

[20] = compound: COc1cc2ncnc(Nc3ccc(F)c(Cl)c3)c2cc1OCCCN1CCOCC1 [gefitinib]
Procedure, shortened: as §1

Chain of UniProt O15530 (O15530 whole entry, looked up): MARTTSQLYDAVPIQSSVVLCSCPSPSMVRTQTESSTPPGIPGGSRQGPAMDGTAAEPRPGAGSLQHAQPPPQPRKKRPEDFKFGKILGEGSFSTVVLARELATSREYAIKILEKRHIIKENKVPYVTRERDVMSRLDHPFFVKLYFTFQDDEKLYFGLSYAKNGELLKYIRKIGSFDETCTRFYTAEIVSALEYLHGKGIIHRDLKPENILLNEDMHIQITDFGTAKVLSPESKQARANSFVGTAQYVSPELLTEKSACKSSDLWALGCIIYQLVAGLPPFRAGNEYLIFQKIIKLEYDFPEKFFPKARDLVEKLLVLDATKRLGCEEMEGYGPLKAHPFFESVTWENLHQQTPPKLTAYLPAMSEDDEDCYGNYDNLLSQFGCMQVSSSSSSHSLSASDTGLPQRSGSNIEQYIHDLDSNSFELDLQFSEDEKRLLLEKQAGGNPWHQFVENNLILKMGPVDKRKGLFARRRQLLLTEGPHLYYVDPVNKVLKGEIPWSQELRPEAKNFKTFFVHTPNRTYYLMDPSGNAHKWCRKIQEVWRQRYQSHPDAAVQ
Chain of UniProt Q9H939 (Q9H939 whole entry, looked up): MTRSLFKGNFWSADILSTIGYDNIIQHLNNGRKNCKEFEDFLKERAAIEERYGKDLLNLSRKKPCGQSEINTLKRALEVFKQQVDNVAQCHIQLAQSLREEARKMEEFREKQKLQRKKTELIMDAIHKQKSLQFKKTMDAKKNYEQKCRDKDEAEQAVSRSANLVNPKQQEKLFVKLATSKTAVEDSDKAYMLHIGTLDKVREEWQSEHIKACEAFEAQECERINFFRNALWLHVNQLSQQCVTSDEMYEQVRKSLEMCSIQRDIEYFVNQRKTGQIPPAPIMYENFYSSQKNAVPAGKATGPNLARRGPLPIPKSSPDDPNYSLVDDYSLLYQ
Chain of UniProt Q15269 (Q15269 whole entry, looked up): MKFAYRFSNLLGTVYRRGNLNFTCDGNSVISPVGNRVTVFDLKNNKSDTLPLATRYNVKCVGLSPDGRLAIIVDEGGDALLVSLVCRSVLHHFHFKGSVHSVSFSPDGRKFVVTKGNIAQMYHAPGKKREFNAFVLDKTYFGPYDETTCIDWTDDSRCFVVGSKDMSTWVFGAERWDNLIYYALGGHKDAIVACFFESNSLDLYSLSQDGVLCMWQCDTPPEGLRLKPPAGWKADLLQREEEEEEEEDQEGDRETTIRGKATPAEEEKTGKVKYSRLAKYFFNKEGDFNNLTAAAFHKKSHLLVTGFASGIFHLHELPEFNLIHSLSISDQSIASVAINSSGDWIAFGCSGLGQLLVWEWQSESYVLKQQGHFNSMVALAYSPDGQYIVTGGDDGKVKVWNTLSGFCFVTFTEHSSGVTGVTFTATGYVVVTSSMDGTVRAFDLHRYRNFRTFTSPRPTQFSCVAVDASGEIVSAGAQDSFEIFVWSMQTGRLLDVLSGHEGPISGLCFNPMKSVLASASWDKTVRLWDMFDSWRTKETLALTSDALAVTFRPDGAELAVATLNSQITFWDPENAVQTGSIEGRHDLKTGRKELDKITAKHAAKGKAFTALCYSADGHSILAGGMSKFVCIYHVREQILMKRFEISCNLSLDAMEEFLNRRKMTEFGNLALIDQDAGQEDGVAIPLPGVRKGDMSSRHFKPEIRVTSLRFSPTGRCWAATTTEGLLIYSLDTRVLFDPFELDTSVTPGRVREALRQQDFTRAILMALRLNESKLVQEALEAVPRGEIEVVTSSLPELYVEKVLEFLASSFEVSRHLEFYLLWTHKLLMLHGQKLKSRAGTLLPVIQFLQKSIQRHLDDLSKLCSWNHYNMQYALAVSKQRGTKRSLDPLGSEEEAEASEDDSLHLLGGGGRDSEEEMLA
Chain of UniProt O00541 (O00541 whole entry, looked up): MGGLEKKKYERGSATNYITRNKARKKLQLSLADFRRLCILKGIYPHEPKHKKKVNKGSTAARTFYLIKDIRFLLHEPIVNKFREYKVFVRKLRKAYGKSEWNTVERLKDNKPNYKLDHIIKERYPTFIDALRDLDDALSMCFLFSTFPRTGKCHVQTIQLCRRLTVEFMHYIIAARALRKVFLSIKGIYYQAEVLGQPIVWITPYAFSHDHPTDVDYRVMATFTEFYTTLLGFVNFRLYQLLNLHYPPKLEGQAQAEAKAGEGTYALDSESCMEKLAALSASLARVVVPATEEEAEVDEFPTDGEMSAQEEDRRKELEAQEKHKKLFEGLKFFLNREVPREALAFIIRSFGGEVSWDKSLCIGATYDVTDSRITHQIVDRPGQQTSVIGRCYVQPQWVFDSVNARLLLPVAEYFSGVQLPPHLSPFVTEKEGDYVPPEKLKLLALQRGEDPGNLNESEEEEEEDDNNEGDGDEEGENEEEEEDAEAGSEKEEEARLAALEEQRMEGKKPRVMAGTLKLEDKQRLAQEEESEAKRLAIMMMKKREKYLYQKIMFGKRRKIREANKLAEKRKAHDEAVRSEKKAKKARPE
Chain of UniProt P78395 (P78395 whole entry, looked up): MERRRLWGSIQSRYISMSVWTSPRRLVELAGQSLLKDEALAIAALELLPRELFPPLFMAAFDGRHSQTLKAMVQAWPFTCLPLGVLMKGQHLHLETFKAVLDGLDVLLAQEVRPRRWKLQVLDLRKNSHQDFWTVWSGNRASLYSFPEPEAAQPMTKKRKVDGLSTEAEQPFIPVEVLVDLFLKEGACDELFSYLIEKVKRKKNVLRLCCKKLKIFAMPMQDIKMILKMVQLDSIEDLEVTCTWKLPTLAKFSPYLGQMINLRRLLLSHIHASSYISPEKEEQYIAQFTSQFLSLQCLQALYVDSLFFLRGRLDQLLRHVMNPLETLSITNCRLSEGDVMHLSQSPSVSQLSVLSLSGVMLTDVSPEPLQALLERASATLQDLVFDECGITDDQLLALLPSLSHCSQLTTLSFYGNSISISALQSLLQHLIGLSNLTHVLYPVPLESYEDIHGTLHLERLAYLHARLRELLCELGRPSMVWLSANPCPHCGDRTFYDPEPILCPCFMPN
Chain of UniProt P46020 (P46020 whole entry, looked up): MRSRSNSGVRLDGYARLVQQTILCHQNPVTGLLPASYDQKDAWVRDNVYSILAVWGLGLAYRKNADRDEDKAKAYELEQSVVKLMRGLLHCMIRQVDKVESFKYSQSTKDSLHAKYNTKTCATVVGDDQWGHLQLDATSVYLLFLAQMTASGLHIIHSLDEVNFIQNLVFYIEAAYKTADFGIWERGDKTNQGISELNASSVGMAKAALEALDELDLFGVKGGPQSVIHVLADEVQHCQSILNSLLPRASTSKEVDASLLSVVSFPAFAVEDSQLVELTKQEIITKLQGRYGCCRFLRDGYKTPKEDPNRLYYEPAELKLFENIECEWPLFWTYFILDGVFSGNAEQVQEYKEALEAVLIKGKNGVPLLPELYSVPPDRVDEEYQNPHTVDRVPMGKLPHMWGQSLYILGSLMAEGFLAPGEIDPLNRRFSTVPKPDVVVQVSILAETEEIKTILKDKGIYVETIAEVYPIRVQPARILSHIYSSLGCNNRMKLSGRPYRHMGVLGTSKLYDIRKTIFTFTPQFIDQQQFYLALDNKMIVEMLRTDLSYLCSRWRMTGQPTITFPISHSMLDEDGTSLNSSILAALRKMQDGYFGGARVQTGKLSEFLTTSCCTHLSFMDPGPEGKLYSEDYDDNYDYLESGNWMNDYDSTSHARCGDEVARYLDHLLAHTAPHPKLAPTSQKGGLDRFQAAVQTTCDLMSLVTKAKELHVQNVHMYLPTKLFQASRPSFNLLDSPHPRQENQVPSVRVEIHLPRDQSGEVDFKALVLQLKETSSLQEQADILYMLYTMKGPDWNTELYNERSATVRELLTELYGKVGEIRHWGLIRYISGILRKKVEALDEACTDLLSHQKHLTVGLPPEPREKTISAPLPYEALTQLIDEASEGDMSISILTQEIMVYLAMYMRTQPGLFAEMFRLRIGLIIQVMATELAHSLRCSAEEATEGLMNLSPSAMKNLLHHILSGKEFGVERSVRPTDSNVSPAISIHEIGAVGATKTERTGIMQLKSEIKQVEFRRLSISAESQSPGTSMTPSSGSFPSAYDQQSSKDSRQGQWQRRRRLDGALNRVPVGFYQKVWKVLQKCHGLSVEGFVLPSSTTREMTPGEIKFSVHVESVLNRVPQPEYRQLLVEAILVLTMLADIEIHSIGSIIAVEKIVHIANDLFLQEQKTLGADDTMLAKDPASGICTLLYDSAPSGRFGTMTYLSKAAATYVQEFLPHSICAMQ
Chain of UniProt Q13362 (Q13362 whole entry, looked up): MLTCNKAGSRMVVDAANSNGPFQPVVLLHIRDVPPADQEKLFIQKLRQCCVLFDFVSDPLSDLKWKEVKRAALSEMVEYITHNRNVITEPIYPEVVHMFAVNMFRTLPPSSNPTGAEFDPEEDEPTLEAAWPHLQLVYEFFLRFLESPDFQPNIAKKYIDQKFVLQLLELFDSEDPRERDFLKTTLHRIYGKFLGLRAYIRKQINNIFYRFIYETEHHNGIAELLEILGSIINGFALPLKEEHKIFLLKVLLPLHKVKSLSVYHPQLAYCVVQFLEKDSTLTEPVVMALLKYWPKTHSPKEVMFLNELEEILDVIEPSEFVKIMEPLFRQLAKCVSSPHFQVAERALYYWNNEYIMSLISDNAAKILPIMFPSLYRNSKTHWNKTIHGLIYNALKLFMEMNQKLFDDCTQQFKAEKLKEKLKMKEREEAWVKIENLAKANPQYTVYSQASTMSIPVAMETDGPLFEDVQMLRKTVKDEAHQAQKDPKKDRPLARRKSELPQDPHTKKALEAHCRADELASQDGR
Chain of UniProt Q8TCD6 (Q8TCD6 whole entry, looked up): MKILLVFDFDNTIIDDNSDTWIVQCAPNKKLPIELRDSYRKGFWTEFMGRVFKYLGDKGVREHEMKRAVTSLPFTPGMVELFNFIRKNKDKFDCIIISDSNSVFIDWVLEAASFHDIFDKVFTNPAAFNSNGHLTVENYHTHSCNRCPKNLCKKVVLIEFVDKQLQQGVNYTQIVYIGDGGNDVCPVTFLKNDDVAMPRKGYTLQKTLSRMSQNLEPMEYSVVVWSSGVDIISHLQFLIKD

Row | Target | log2 fold change [1] | log2 fold change [2] | log2 fold change [3] | log2 fold change [4] | log2 fold change [5] | log2 fold change [6] | log2 fold change [7] | log2 fold change [8] | log2 fold change [9] | log2 fold change [10] | log2 fold change [11] | log2 fold change [12] | log2 fold change [13] | log2 fold change [14] | log2 fold change [15] | log2 fold change [16] | log2 fold change [17] | log2 fold change [18] | log2 fold change [19] | log2 fold change [20]
1 | PIP4K2B (UniProt P78356) | 0.016 | 0.012 | -0.045 | 0.21 (active) | 0.092 | 0.038 | 0.048 | 0.065 | -0.045 | -0.009 | 0.223 (active) | 0.008 | -0.014 | 0.031 | -0.065 | 0.062 | -0.093 | -0.036 | -0.028 | 0.013
2 | PHOSPHO2 (UniProt Q8TCD6) | -0.023 | -0.026 | 0.047 | 0.232 | 0.019 | 0.003 | -0.084 | 0.001 | -0.023 | 0.039 | 0.053 | -0.042 | -0.026 | -0.008 | -0.008 | -0.02 | 0.356 (active) | -0.013 | -0.008 | 0.016
3 | PDPK1 (UniProt O15530) | -0.03 | -0.002 | -0.027 | -0.06 | -0.047 | 0.012 | 0.041 | -0.017 | -0.025 | 0.133 | 0.009 | -0.121 | 0.107 | 0.21 | 0.501 (active) | -0.019 | 0.109 | 0.153 | 0.15 | 0.016
4 | PPP2R5C isoform 4 (UniProt Q13362) | 0.029 | 0.02 | -0.001 | 0.018 | -0.002 | 0.022 | -0.02 | -0.038 | 0.017 | -0.036 | 0.059 | -0.014 | -0.022 | -0.01 | -0.08 | -0.03 | -0.047 | -0.036 | 0.009 | -0.007
5 | PRAME (UniProt P78395) | 0.028 | -0.012 | 0.003 | -0.086 | -0.009 | 0.017 | -0.058 | 0.011 | 0 | 0.018 | 0.034 | -0.111 | 0.024 | 0.006 | -0.006 | -0.001 | 0.13 | 0.014 | 0.009 | -0.007
6 | PRRC2A (UniProt P48634) | -0.006 | 0.008 | -0.013 | 0.107 | 0.012 | 0.013 | 0.05 | 0.008 | 0.049 | -0.014 | -0.006 | -0.014 | -0.001 | 0.046 | -0.012 | 0.048 | -0.044 | 0.016 | 0.005 | -0.008
7 | PGGT1B (UniProt P53609) | -0.159 | 0.004 | 0 | -0.041 | 0.1 | 0.006 | 0.011 | 0.008 | 0.028 | -0.029 | 0.032 | 0.036 | -0.068 | 0.022 | -0.117 | -0.039 | 0.454 (active) | -0.011 | -0.032 | -0.021
8 | PES1 (UniProt O00541) | 0.009 | 0.023 | -0.019 | -0.074 | -0.04 | 0.017 | -0.043 | 0.052 | 0.007 | 0.028 | -0.017 | -0.044 | 0.05 | 0.005 | 0.017 | 0.006 | 0.35 (active) | 0.028 | -0.003 | 0.007
9 | PRPF38A (UniProt Q8NAV1) | -0.021 | -0.011 | -0.037 | -0.029 | -0.031 | -0.055 | -0.465 (active) | 0.046 | 0.004 | 0.191 | -0.178 | -0.068 | -0.147 | 0.013 | -0.004 | 0.115 | -0.009 | -0.044 | 0.013 | -0.017
10 | PMS2 (UniProt P54278) | -0.015 | -0.028 | 0.033 | -0.072 | -0.147 | 0.101 | -0.02 | 0.012 | -0.004 | 0.001 | -0.001 | -0.129 | 0.03 | 0.021 | 0.103 | 0.038 | 0.089 | 0.009 | 0.02 | 0.024
11 | PSTPIP2 (UniProt Q9H939) | 0.022 | 0.018 | 0.01 | -0.029 | -0.037 | -0.007 | 0.063 | -0.09 | 0.032 | 0 | -0.006 | -0.04 | 0.031 | -0.016 | 0.026 | 0.023 | 0.002 | -0.052 | -0.03 | -0.028
12 | PRKCSH (UniProt P14314) | 0.01 | -0.009 | -0.009 | 0.007 | 0.04 | 0.025 | 0.007 | -0.003 | 0.011 | 0.018 | 0.009 | 0.039 | -0.001 | -0.014 | -0.035 | -0.003 | -0.036 | -0.006 | 0.024 | 0.024
13 | PI4K2A (UniProt Q9BTU6) | -0.025 | 0.037 | 0.041 | -0.009 | -0.027 | 0.004 | 0.019 | 0.042 | -0.037 | 0.102 | -0.006 | -0.037 | 0.021 | -0.023 | 0.012 | 0.022 | -0.092 | -0.008 | -0.056 | 0.021
14 | PHKA1 (UniProt P46020) | -0.021 | 0.009 | 0.089 | 0.044 | -0.074 | 0.074 | -0.067 | 0.079 | -0.009 | -0.019 | 0.047 | -0.073 | 0.168 | 0.08 | -0.029 | 0.004 | 0.065 | -0.014 | 0.084 | 0.041
15 | PWP2 (UniProt Q15269) | 0.033 | 0.045 | 0.044 | 0.006 | -0.013 | 0.018 | 0.015 | -0.038 | 0.015 | 0.052 | -0.014 | -0.073 | 0.027 | 0.042 | 0.061 | 0.035 | -0.033 | 0.004 | -0.007 | -0.057
16 | PRKAR2A (UniProt P13861) | -0.01 | 0.033 | 0.055 | 0.011 | -0.013 | 0.009 | 0.065 | -0.26 (active) | -0.012 | -0.154 | -0.028 | -0.019 | -0.176 | -0.085 | -0.017 | 0.037 | 0.142 | 0.002 | -0.062 | 0.024
